Bioassay records deposited in PubChem BioAssay by Emory University Molecular Libraries Screening Center.
The sample as a whole holds a higher share of hits than the screen did.
14-3-3g Raf – modulators of 14-3-3 gamma protein binding, primary screen, biochemical, fluorescence polarization | 14-3-3 protein gamma (Homo sapiens), P61981 | inhibition, % at 40 µM | FP, 14-3-3gamma / TMR-pS259-Raf peptide binding | 160,000 tested, 0.19% active; in the data active = inhibition above about 30%;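 also: 0% = protein plus tracer without compound and 100% = blank with tracer alone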
Target sequence (P61981 whole entry, looked up): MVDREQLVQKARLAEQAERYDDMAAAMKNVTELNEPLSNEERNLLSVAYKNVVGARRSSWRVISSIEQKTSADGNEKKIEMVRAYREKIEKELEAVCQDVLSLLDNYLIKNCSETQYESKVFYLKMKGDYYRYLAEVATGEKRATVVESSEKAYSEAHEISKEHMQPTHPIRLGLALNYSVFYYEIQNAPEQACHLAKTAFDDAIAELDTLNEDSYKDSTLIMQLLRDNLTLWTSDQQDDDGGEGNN
Active calls of the source: *; ! = repeats disagree.

SMILES	14-3-3g Raf
CN(C)c1ccc(-c2nc3cc(N=Cc4cc(Cl)ccc4O)ccc3o2)cc1	-36
O=C(O)C1Cc2c([nH]c3ccccc23)C(c2ccccc2)N1 (centres undefined)	5
Cn1c(=O)c(C(=O)NCCO)c(O)c2ccccc21	0
COc1ccc(C)cc1NC(=O)CCN1CCCC1	1
CCOc1cc(C2c3c(-c4ccc(OC)cc4)n[nH]c3C(=O)N2c2ccc(Br)cc2)ccc1O (centres undefined)	4
Cc1cc([N+](=O)[O-])ccc1NC(=O)c1ccc(F)cc1	4
CC(=O)C1=C(C)NC2(O)c3ccccc3C(=O)C12O (centres undefined)	5
Cc1cccc(-n2ncc3c(Nc4cccc(C(F)(F)F)c4)ncnc32)c1	6
Cc1cc(C)c2c(Nc3csc4nc(C)cc(C)c34)csc2n1	-7
NC(=O)c1c(NC(=O)c2ccc(F)cc2)sc2c1CCCC2	-12
CC(=O)c1ccc(OCCn2c(SCC(=O)O)nc3ccccc32)cc1	0
COc1ccc(C=Nc2ccco2)cc1	32*
COc1ccc(NC(=O)CS(=O)CC(=O)Nc2ccc(OC)c(OC)c2)cc1 (centres undefined)	-5
O=C(O)c1cccnc1SC1CC(=O)N(c2ccc(N3CCOCC3)cc2)C1=O (centres undefined)	30*
O=C1CN(CCc2ccccc2)CC(=O)N1CCc1ccccc1	166*
OCCN1CCN(CC#CCn2c3ccccc3c3ccccc32)CC1	-2
OC(CCl)Cn1c2ccccc2c2ccccc21 (centres undefined)	8
Cc1ccc(-c2nc3cc(N=Cc4cc(C)cc([N+](=O)[O-])c4O)ccc3o2)cc1	53*
CCSc1nnc2c(n1)OC(c1ccc(OC3CCCC3)cc1)Nc1ccccc1-2 (centres undefined)	26
CCOc1ccccc1Nc1nc(-c2c(C)nc3cc(C)ccn23)cs1	-2
O=C(Cc1c(C(=O)O)[nH]c2ccc(Cl)cc12)NCc1ccco1	7
O=C1C(Nc2ccccc2)=CC(=NS(=O)(=O)c2cccs2)c2ccccc21	-79
Cc1ccc(CNC(=O)CCNC(=O)c2ccc(Br)o2)cc1	-4
CCC1CCCCN1CCNS(=O)(=O)c1ccc2c(c1)CCN2C(=O)C1CCC1 (centres undefined)	52*
CCOC(=O)c1ccc(NC(=O)Cn2cccc2)cc1	-4
O=C(CN1C(=O)c2ccccc2C1=O)NCc1ccccn1	14
CC(=O)Nc1ccc(S(=O)(=O)N2CCCCC2c2cccnc2)cc1 (centres undefined)	-4
